# Test results taken from PubChem BioAssay (NCATS).
# Several values for one entry are separate records, joined by “and”; a condition that tells them apart may be missing. Identical values can stand only once. Results filed as inconclusive are left out. Where a call stands in place of a potency, no number is given. A structure can be active in one record and inactive in another. Activity calls are given as the source filed them. Unless noted, the call rests on the fitted dose curve; in most records, active means well fitted curve in the direction sought with a large enough effect; inconclusive means small, poorly fitted or top-dose-only effect, or another doubt; inactive means no such curve, though single readings can be large; an effect the other way counts as inactive or inconclusive.
# Columns and labels:
# [1] = qHTS Assay for Identifying Gametocytocidal Compounds (AID 743244); further: potency means the concentration at half of the fitted maximal effect;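 on max response: actives lower the fluorescent signal which means gametocytes are killed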; conditions: P. falciparum 3D7 stage III-V gametocytes, alamarBlue, 72 h; max response: stronger effect = lower value
# Summary of the method: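 Viability read-out was resazurin reduction (alamarBlue, 24 h) measured at Ex 525/Em 598 nm. Beforehand, late-stage (III-V) 3D7 P. falciparum gametocytes at 20,000 cells/well were incubated with compound 72 h at 37C under 5% CO2.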
# [2] = qHTS assay for measurement of the activity of small molecule inhibitors on Zika virus induced Caspase-3 activity in human iPSC derived neural progenitor cells (hNPCs) (AID 1224857); further: nearly all actives have a fitted effect of over 65% in size
# Summary of the method: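 Percent inhibition of virus-induced caspase-3/7 luminescence (Caspase-Glo), scaled between uninfected cells and Zika-infected cells. hNPCs received compound 1 hr before ZIKV at 2 FFU/cell, with 6 hours infection at 37 C.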
# [3] = qHTS assay for measurement of the activity of small molecule inhibitors on Zika virus induced Caspase-3 activity in human astrocytoma cells (AID 1224859)
# Summary of the method: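 Luminescent caspase-3/7 read-out (30 min reagent, room temperature) in human SNB-19 cells infected 6 h with ZIKV (2 FFU/cell) after 1 h compound pre-incubation; Data were normalised to uninfected and infected wells.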
# [4] = qHTS for compounds that reverse cellular toxicity of Amyloid beta (A-beta) peptide in yeast: LOPAC Validation Assay (AID 720559)
# Summary of the method: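 Activity is expressed relative to DMSO and an equimolar ferric chloride/clioquinol mix. Compounds were pinned into medium with A-beta-expressing yeast, grown 48 hr at 30 C, then read by absorbance at 600 nm.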
# [5] = qHTS for Activators of Parkin Expression: LOPAC Validation Assay (NLuc Reporter) (AID 720572)
# Summary of the method: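 Compound effects on Parkin promoter activity were measured as NanoLuc luminescence after 24 h at 37 C. The neuronal reporter line also carried FLuc, which was read first. LOPAC compounds were tested at 7 concentrations, with normalization to DMSO (0%) and positive control (100%).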
# [6] = qHTS assay for small molecule agonists of the antioxidant response element (ARE) signaling pathway measured by Nrf2-dependant transcriptional activity - cell viability counter screen (AID 720653; active means well fitted curve in the direction sought with a large enough effect in the repeat runs; an effect the other way counts as inactive or inconclusive); conditions: ARE-bla HepG2 viability, CellTiter-Glo ATP luminescence, 16 h; stronger effect = lower value
# Summary of the method: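 Cytotoxicity counter screen: intracellular ATP quantified by CellTiter-Glo luminescence in the same ARE-bla HepG2 plates, after 16 h compound exposure and a 2 h beta-lactamase substrate step.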
# [7] = molecular target: T1, Hexokinase-4 (Homo sapiens) + Glucokinase regulatory protein (Homo sapiens) (UniProt P35557+Q14397); experiment: qHTS assay for inhibitors of recombinant human GCK-GKRP interaction: Diaphorase-coupled assay (AID 743205)
# T1 sequence (P35557 whole entry, looked up): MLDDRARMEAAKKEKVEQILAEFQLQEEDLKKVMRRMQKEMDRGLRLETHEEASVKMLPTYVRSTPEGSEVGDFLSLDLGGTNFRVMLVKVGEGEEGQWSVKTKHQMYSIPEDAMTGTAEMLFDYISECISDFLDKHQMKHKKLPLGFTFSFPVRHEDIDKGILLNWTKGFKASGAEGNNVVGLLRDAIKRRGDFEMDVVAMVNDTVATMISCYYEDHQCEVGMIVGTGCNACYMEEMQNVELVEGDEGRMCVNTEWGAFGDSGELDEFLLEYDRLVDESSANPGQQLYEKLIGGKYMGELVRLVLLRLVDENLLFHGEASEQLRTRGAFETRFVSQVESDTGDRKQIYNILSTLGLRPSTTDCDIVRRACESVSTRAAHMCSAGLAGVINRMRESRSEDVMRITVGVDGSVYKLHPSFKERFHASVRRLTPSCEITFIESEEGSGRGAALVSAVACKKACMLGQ
# T1 sequence (Q14397 whole entry, looked up): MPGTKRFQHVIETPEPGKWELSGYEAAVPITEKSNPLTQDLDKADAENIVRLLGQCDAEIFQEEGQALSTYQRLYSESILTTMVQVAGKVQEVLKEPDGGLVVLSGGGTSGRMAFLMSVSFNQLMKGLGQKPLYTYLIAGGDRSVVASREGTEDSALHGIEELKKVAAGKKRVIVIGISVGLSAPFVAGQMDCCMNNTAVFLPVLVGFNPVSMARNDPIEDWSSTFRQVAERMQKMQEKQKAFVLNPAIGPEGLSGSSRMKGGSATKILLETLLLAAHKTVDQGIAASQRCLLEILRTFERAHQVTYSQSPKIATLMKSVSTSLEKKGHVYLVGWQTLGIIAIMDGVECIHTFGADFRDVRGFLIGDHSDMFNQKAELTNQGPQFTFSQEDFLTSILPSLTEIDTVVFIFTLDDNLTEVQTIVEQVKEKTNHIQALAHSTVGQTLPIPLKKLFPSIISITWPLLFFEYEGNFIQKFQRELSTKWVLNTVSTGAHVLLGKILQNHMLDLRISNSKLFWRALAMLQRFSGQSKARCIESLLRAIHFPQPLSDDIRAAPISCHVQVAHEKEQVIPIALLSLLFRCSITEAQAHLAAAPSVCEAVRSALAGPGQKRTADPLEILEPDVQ
# Summary of the method: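 Inhibitors of the GCK–GKRP complex relieve GKRP suppression of GCK, detected through a G6PDH–diaphorase cascade reducing resazurin. Human GST-GCK and FLAG-GKRP are used at 10 nM with 5 mM glucose and 0.4 mM ATP.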
# [8] = molecular target: T1, Hexokinase-4 (Homo sapiens) + Glucokinase regulatory protein (Homo sapiens); experiment: qHTS assay for inhibitors of recombinant human GCK-GKRP interaction: HTRF assay (AID 743207)
# Summary of the method: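 Steps: dispense GCK–GKRP complex (5 nM each, GST- and FLAG-tagged) with 2 uM S6P; pin in compounds; add XL665/Eu-cryptate-labelled antibodies; incubate 60 min at room temperature; read time-resolved FRET at 665 and 615 nm.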
# [9] = molecular target: Tyrosine-protein kinase Yes (Homo sapiens) (UniProt P07947); experiment: qHTS for small molecule inhibitors of Yes1 kinase: Primary Screen (AID 686947); further: nearly all actives have a fitted effect of over 60% in size
# Tyrosine-protein kinase Yes (Homo sapiens), sequence (P07947 whole entry, looked up): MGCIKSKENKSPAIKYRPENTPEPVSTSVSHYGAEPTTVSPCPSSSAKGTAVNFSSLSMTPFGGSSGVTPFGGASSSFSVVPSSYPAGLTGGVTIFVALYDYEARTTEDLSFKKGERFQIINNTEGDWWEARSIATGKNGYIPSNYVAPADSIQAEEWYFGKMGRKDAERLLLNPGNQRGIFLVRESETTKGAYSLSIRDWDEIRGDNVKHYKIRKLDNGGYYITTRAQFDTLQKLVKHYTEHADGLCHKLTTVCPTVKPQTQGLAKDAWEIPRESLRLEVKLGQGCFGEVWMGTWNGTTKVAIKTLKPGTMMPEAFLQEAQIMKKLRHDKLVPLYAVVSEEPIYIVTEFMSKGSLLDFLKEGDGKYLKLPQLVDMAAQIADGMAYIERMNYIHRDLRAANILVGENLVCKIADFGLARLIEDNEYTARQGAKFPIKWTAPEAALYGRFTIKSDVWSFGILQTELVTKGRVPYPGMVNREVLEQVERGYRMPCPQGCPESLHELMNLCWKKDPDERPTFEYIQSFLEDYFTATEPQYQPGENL
# Summary of the method: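 In this qHTS format, inhibition is expressed relative to DMSO controls with enzyme (maximum) and without enzyme (minimum). The 60 min room-temperature reaction uses 0.1 mM ATP, with ADP detected by luminescence.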
# [10] = qHTS for small molecule inhibitors of Yes1 kinase: Counter Assay (AID 686950);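 further: no kinase present so only ADP-Glo detection of a fixed ADP amount is tested; luminescence from ADP-Glo reporting ADP in a fixed ATP and ADP mixture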
# Summary of the method: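 ADP-Glo luminescence read after a 60 min room-temperature incubation of compound with an ATP/ADP mix (0.08 mM/0.02 mM) and no kinase, following a 20 min compound preincubation. Signal scaled between ATP+ADP (max) and 0.1 mM ATP-only (min) wells; Tris pH 7.5, Mg2+, DTT.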
# [11] = qHTS assay for small molecule agonists of the antioxidant response element (ARE) signaling pathway measured by Nrf2-dependant transcriptional activity (AID 720636; active means well fitted curve in the direction sought with a large enough effect in the repeat runs; an effect the other way counts as inactive or inconclusive;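 further: HepG2 cells with an ARE-driven luciferase reporter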)
# Summary of the method: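 Attachment 6 hr at 37 C, then compound versus DMSO vehicle for 16 hr in ARE-luc HepG2 cells (1% dialyzed FBS); luminescence recorded 30 min after ONE-Glo addition at room temperature.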
# [12] = qHTS assay for small molecule antagonists of the retinoid-related orphan receptor gamma (ROR-gamma) signaling pathway - cell viability counter screen (AID 720652; active means well fitted curve in the direction sought with a large enough effect in the repeat runs; an effect the other way counts as inactive or inconclusive;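 further: potency means the concentration at half of the fitted maximal effect; compound exposure lasted 16 hr before ATP read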)
# Summary of the method: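 CHO RORE-LUC/TET-ROR line, 1,000 cells/well, 37 C 5% CO2 5 hr; cpd or DMSO + doxycycline induction, 16 hr. CellTiter-Glo, 30 min RT, luminescence = ATP content.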
# [13] = qHTS assay for cell viability of the p53RE-bla HCT-116 cell line (AID 743292); further: nearly all actives have a fitted effect of over 55% in size
# Summary of the method: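 Compound-exposed HCT-116 (p53RE-bla) cells, 4,000 per well, were kept 16 h at 37 C following a 5 h preincubation. Cell number was estimated from total ATP by CellTiter-Glo luminescence read after 30 min at room temperature.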
# [14] = qHTS profiling for inhibitors of Plasmodium falciparum (3D7) proliferation (AID 743322);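 further: infected erythrocytes exposed to compound for 72 h before lysis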; conditions: P. falciparum 3D7 proliferation; at 28.7 µM (top of the series) unless noted
# Summary of the method: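 Parasite DNA was quantified by SYBR Green I fluorescence (ex 485, em 535 nm) after overnight lysis in saponin/Triton buffer at room temperature. Cultures at 0.3% parasitemia and 2.5% hematocrit were first exposed to compound for 72 h at 37 C; signals were normalised to artemisinin (0.29 uM) and vehicle wells.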
# [15] = qHTS profiling for inhibitors of Plasmodium falciparum (DD2) proliferation (AID 743323; call rule not given here); conditions: lower = more inhibition; at 28.7 µM (top of the series) unless noted
# Summary of the method: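 P. falciparum Dd2-infected erythrocytes (0.3% parasitemia, 2.5% hematocrit) exposed 72 h at 37 C, 5% CO2. Lysis with SYBR Green, overnight at room temperature, fluorescence 485/535 nm; normalized to 0.29 uM artemisinin and DMSO.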
# [16] = qHTS profiling for inhibitors of Plasmodium falciparum (HB3) proliferation (AID 743324); conditions: Plasmodium falciparum HB3 blood-stage proliferation; at 28.7 µM (top of the series) unless noted
# Summary of the method: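 SYBR Green fluorescence (485 ex/535 em) of lysed cultures, incubated overnight at room temperature in the dark, quantifies parasite DNA. Infected erythrocytes at 0.3% parasitemia and 2.5% hematocrit were exposed 72 h; values normalized to DMSO and 0.29 uM artemisinin controls.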
structure (smiles),measurement,setting,value
C[C@]12C=CC(=O)C=C1[C@@H](F)C[C@@H]1[C@@H]2[C@@H](O)C[C@@]2(C)[C@H]1CC[C@]2(O)C(=O)CO,max response,[1],-0.315% (inactive) and -15.3% (inactive)
same,outcome,[2],inactive
same,outcome,[3],inactive
Nc1ccc(C(=O)Nc2ccccc2N)cc1,max response,[1],0.176% (inactive)
same,outcome,[2],inactive
same,outcome,[3],inactive
CCC(=O)c1c(O)cc(O)cc1O,max response,[1],19% (inactive)
same,outcome,[2],inactive
same,outcome,[3],inactive
Cc1cc(O)c(C(C)C)cc1Cl,max response,[1],-3.92% (inactive)
same,outcome,[2],inactive
same,outcome,[3],inactive
CC(Cc1ccccc1)(NC(=O)CN)c1ccccc1 (configuration not stated),max response,[1],-4.06% (inactive)
same,outcome,[2],inactive
same,outcome,[3],inactive
CCn1cc(C(=O)O)c(=O)c2cnc(N3CCCC3)nc21,max response,[1],-1.94% (inactive)
same,"activity change, negative = inhibition",[2],-4.24% [at 9.06 µM] (inactive)
same,"activity change, negative = inhibition",[3],4.3% [at 9.06 µM] (inactive)
O=C(O)CNC(=O)c1ccccc1,max response,[1],1.04% (inactive)
same,outcome,[2],inactive
same,outcome,[3],inactive
C[C@@H]1C[C@H]2[C@@H]3C[C@H](F)C4=CC(=O)C(Cl)=C[C@]4(C)[C@@]3(F)[C@@H](O)C[C@]2(C)[C@@]1(O)C(=O)CO,max response,[1],5.34% (inactive)
same,outcome,[2],inactive
same,outcome,[3],inactive
COc1cc(N)c(Cl)cc1C(=O)NC1CCN(CCCOc2ccc(F)cc2)CC1OC (configuration not stated),max response,[1],-0.854% (inactive)
same,outcome,[2],inactive
same,outcome,[3],inactive
NC[C@H]1O[C@H](O[C@H]2[C@H](O[C@@H]3O[C@H](CO)[C@@H](O)[C@H]3O)C(O)[C@H](N)C[C@@H]2N)[C@H](N)[C@@H](O)[C@@H]1O (some centres not stated),max response,[1],0.613% (inactive)
same,"activity change, negative = inhibition",[2],16.5% [at 9.06 µM] (inactive)
same,"activity change, negative = inhibition",[3],3.88% [at 9.06 µM] (inactive)
O=C(OCC(O)CO)c1ccccc1Nc1ccnc2cc(Cl)ccc12 (configuration not stated),max response,[1],7.94% (inactive)
same,outcome,[2],inactive
same,outcome,[3],inactive
CCCCCCC[N+](CC)(CC)CCCCc1ccc(Cl)cc1,Potency,[1],3.55 µM (active)
same,outcome,[2],inactive
same,outcome,[3],inactive
Cc1c(C(C)C)c(=O)n(-c2ccccc2)n1C,max response,[1],39.2% (inactive)
same,outcome,[2],inactive
same,outcome,[3],inactive
COc1cc(/C=C/C(=O)O[C@H]2CC[C@]34C[C@]35CC[C@]3(C)[C@@H]([C@H](C)CCC=C(C)C)CC[C@@]3(C)[C@@H]5CC[C@H]4C2(C)C)ccc1O,max response,[1],-6.26% (inactive) and 0.13% (inactive)
same,outcome,[2],inactive
same,outcome,[3],inactive
CC(C)(CO)[C@@H](O)C(=O)NCCCO,max response,[1],14.7% (inactive)
same,outcome,[2],inactive
same,outcome,[3],inactive
CCCCC(CC)CN=C(N)NC(N)=NCCCCCCN=C(N)NC(N)=NCC(CC)CCCC (configuration not stated),Potency,[1],6.31 µM (active)
same,outcome,[2],inactive
same,outcome,[3],inactive
CNC(=O)CN(CCN(CCN(CC(=O)[O-])CC(=O)NC)CC(=O)[O-])CC(=O)[O-].O.[Gd+3],max response,[1],14.6% (inactive) and -8.14% (inactive)
same,outcome,[2],inactive
same,outcome,[3],inactive
C#C[C@]1(OC(C)=O)CC[C@H]2[C@@H]3CCC4=C[C@@H](OC(C)=O)CC[C@@H]4[C@H]3CC[C@@]21C,max response,[1],-2.21% (inactive) and -10.1% (inactive)
same,outcome,[2],inactive
same,outcome,[3],inactive
CC(=O)CC(c1ccc([N+](=O)[O-])cc1)c1c(O)c2ccccc2oc1=O (configuration not stated),max response,[1],29.4% (inactive)
same,outcome,[2],inactive
same,outcome,[3],inactive
CC(Cc1cccc(C(F)(F)F)c1)NCCOC(=O)c1ccccc1 (configuration not stated),max response,[1],8% (inactive)
same,outcome,[2],inactive
same,outcome,[3],inactive
C[C@H](O)C(=O)Nc1c(I)c(C(=O)NC(CO)CO)c(I)c(C(=O)NC(CO)CO)c1I,max response,[1],9.34% (inactive)
same,outcome,[2],inactive
same,outcome,[3],inactive
O=C(Nc1ccc(Oc2ccc(Cl)cc2)c(Cl)c1)c1cc(I)cc(I)c1O,max response,[1],-9.6% (inactive)
same,outcome,[2],inactive
same,outcome,[3],inactive
NCCc1ccn[nH]1,max response,[1],5.14% (inactive)
same,outcome,[2],inactive
same,outcome,[3],inactive
CCN(CCCCOC(=O)c1ccc(OC)c(OC)c1)C(C)Cc1ccc(OC)cc1 (configuration not stated),max response,[1],14.8% (inactive)
same,outcome,[2],inactive
same,outcome,[3],inactive
OC[C@@H](O)[C@@H](O[C@@H]1O[C@H](CO)[C@H](O)[C@H](O)[C@H]1O)[C@H](O)[C@@H](O)CO,max response,[1],9.4% (inactive)
same,outcome,[2],inactive
CC(=O)Oc1ccc(C(=C2CCCCC2)c2ccc(OC(C)=O)cc2)cc1,max response,[1],9.87% (inactive)
same,outcome,[2],inactive
same,outcome,[3],inactive
CCN(CC)CCOC(=O)C(c1ccccc1)C1CCCCC1 (configuration not stated),max response,[1],15% (inactive)
same,outcome,[2],inactive
same,outcome,[3],inactive
COc1c2occc2c(OC)c2c(=O)cc(C)oc12,max response,[1],22.1% (inactive)
same,outcome,[2],inactive
Oc1ccc(O)cc1,outcome,[4],inactive
same,outcome,[5],inactive
same,max response,[6],-23.3% (inactive)
same,outcome,[7],inactive
same,outcome,[8],inactive
same,outcome,[2],inactive
C[C@@H](CN(C)C)CN1c2ccccc2Sc2ccccc21,outcome,[3],inactive
CCCCCC=CCC=CCCCCCCCC(=O)OCC,max response,[1],0.796% (inactive)
same,outcome,[2],inactive
COc1cccc2c1C(=O)c1c(O)c3c(c(O)c1C2=O)C[C@@](O)(C(=O)CO)C[C@@H]3O[C@H]1C[C@H](N)[C@H](O)[C@H](C)O1,outcome,[9],inactive
same,outcome,[10],inactive
same,Potency,[11],inactive
same,Potency,[12],23.7 µM (active)
same,Potency,[1],526 nM (active) and 2.82 µM (active)
same,max response,[1],-8.37% (inactive)
same,outcome,[13],inactive
same,remaining parasite growth % (stronger effect = lower value),[14],-4.76%
same,"activity, percent of control",[15],-2.65%
same,"remaining proliferation (% of control), lower = more inhibition",[16],-0.62%
same,outcome,[2],inactive
